Test results as given in PubChem BioAssay (NCATS).
Results filed as inconclusive are left out. Entries that show only a call come without a potency. Activity calls are given as the source filed them. Calls come from the whole dose curve; as a rule, active = well fitted cell-killing curve with a large enough effect; inconclusive = small, poorly fitted or top-dose-only effect; inactive = flat fitted curve, though single readings scatter.

assay: Cell Viability - LYMP2-026 (AID 989); settings: LYMP2-026 lymphoblastoid cell viability, qHTS; series mostly up to 92.2 µM;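 note: cells exposed to compound for 24 h at 37 °C; nearly all actives have a fitted effect of over 50% in size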
Excerpt: NIH Chemical Genomics Center [NCGC]
NIH Molecular Libraries Screening Centers Network [MLSCN]
National Institutes of Environmental Health Sciences [NIEHS]
National Toxicology Program [NTP]
We have developed a 1536-well cell-based assay for quantitative high throughput screening (qHTS) against a number of cell lines to determine in vitro cytotoxicity of small molecules. This particular assay uses a human lymphoblastoid cell line (LYMP2-026) purchased from Coriell Institute for Medical Research.
NCGC Assay Protocol Summary:
The CellTiter-Glo luminescent cell viability assay (Promega) is a homogeneous method to measure the number of viable cells in culture. The end point readout of this assay is based on quantitation of intracellular ATP, an indicator of metabolic activity, using the luciferase reaction. Luciferase catalyzes the oxidation of beetle Luciferin to oxyluciferin and light in the presence of ATP. The luminescent signal is proportional to amount of ATP present.
Using the CellTiter-Glo luminescent cell viability assay, the amount of cellular ATP was measured in the lymphoblastoid cell line with complete culture medium following compound treatment for 24 hours. The assay was performed in opaque white Kalypsys 1536-well plates. In the screen, tetraoctylammonium bromide was used as positive control. Library compounds were measured for their ability to cause acute toxicity in the cell line, as reflected by a decrease in intracellular ATP levels, in a concentration-dependent manner. […] AC50 values were determined from concentration-response data modeled with the standard Hill equation.
qHTS protocol for CellTiter Glo lymphoblastoid cellular assay
[Step] [Parameter] [Value] [Description]
1. Reagent; 5 uL; 2500 lymphoblastoid cells/well
2. Time; 5 hr; 37 C incubation
4. Controls; 23 nL; Tetraoctylammonium bromide 6.4pM to 92 uM
5. Time; 24 hr; 37 C incubation
6. Reagent; 5 uL; CellTiter Glo reagent
7. Time; 30 min; Room Temperature
8. Detection; Luminescence; Viewlux plate reader
Keywords: cell viability, cytotoxicity, lymphoblastoid cell line, luminescence, NTPHTS, NTPHTS_NCGC, NIEHS, DSSTox, MLSMR, MLSCN, NIH Roadmap, qHTS, NCGC
Potency is the fitted concentration of half-maximal effect.

Structure (SMILES)	Potency
COc1ccccc1N	inactive
CCOP(=S)(OCC)SCCSCC	inactive
C=CC(=O)OCCN(C)C	inactive
CC(C)(OOC(C)(C)c1ccccc1)c1ccccc1	inactive
Clc1ccc(Cl)c(Cl)c1	inactive
COP(=S)(OC)SCn1nnc2ccccc2c1=O	inactive
CCCN(CCC)c1c([N+](=O)[O-])cc(C(F)(F)F)cc1[N+](=O)[O-]	inactive
Oc1c(Cl)cccc1Cl	inactive
CC(C)(C)C(O)(CCc1ccc(Cl)cc1)Cn1cncn1 (stereo not given)	inactive
O=C(O)CCl	inactive
Nc1ccccc1-c1ccccc1	inactive
C=CCO	inactive
C=CCCC#N	inactive
N#CCCCCC#N	inactive
CN(C)c1ccccc1	inactive
CC(C)CC(C)N (stereo not given)	inactive
Clc1cccc2ccccc12	inactive
C=CCBr	inactive
ClCCBr	inactive
Cc1ccc(OP(=O)(Oc2ccc(C)cc2)Oc2ccc(C)cc2)cc1	inactive

Structure (SMILES)	Potency
CC(C)CON=O	inactive
ClCCOCCCl	inactive
CCCCOCC1CO1 (stereo not given)	inactive
Nc1ccc(Cl)c(Cl)c1	inactive
CCN(CC)N=O	inactive
O=P(OCCCl)(OCCCl)OCCCl	inactive
Nc1ccc2ccccc2c1	inactive
CCOS(C)(=O)=O	inactive
CN1CSC(=S)N(C)C1	39.8 µM (active)
O=C(Cl)OCc1ccccc1	inactive
CCC/C=N/O	inactive
O=[N+]([O-])c1ccc(Cl)c(Cl)c1Cl	inactive
Cc1ccccc1[N+](=O)[O-]	inactive
CC(C)(C)OOC(=O)c1ccccc1	inactive
[O-][Cl+2]([O-])O	inactive
O=[N+]([O-])c1ccc(Cl)cc1	inactive
CCOC(=O)C1OC1(C)c1ccccc1 (stereo not given)	inactive
O=[N+]([O-])c1c(Cl)c(Cl)c(Cl)c(Cl)c1Cl	inactive
ClC(Br)Br	inactive
Cc1ccc(N)c(C)c1	inactive
